The full list was thinned out, with hits kept by preference.
Lamin A splicing: LMNA splicing modulation. HeLa LMNA splicing GFP/RFP minigene ratio, 48 h. Potency, µM (top dose mostly 46.1 µM), for the others: at the highest dose ratio change, negative = inhibition, actives largely listed as inhibitors. 200,000 tested, 0.01% active. AID 1487; active means well fitted inhibition curve with a large enough effect in the signal ratio, with a control signal flat, not every such curve was filed as active; inconclusive means small, poorly fitted or top-dose-only effect, or effect the other way, or a change in a side signal; the % refers to the signal ratio; further: potency means the concentration at half of the fitted maximal effect
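S3 HeLa cells stably expressing lamin A-EGFP splicing minigene plus DsRed2, 600 cells/well, 48 h compound exposure at 37C. Laser-scanning cytometry; analysed as GFP (500-530 nm)/RFP (575-640 nm) total intensity ratio; 0.5% DMSO vehicle.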
PNC assembly inh: inhibitors of perinucleolar compartment assembly; PC3M PTB-GFP, PNC prevalence imaging, 16 h; active compounds read low; activity change (PNC), negative = inhibition, % at 10 µM; 140,000 tested, 3.1% active; AID 2417;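 active means readout at or below -70, meaning at least 70% loss of cells showing the perinucleolar compartment, a nuclear body marking cancer cells; inconclusive means readout between -30 and a set limit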;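 further: plate controls were DMSO wells for no effect and camptothecin positive control wells for full effect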
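Compounds are pinned in duplicate onto adhered PC3M cells stably expressing GFP-tagged PTB and incubated 16 h at 37 C. Cells are then fixed, nuclei stained with Hoechst, and PNC-positive cells counted.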
IMPase cell inh: IMPase inhibition in cells. AID 901. CHO-M1 cells, IP1 accumulation, HTRF TR-FRET ratio. inhibition (IP1 accumulation), % at 46.1 µM. 120,000 tested, under 10 active. P97697; active means well fitted curve in the direction sought with a large enough effect in the signal ratio, not every such curve was filed as active; inconclusive means small, poorly fitted or top-dose-only effect, or a change in a side signal; inactive means no such curve, though single readings can be large or run the other way; the % refers to the signal ratio;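 further: cells stimulated with carbachol in lithium chloride buffer; plate controls were DMSO basal wells for no effect and reference inhibitor wells for full effect; higher means more IMPase inhibition seen as more IP1 and lower FRET ratio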
Target sequence (P97697 whole entry, looked up): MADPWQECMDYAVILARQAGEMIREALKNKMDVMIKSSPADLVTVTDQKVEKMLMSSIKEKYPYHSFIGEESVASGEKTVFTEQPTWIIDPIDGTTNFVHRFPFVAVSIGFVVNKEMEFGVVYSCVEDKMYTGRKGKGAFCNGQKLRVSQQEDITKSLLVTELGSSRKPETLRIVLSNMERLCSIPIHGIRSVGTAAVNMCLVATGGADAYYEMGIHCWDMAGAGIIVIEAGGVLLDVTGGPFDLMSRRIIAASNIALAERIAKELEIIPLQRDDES
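CHO-M1, 2000 cells/well, cultured 16–30 h; cpd up to 46 uM; carbachol (50 uM solution, stimulation buffer w/ 50 mM LiCl, pH 7.4), 30 min 37C; IP-One TR-FRET, 10 min RT; Ex 320/Em 665, 620; Hill-fit AC50.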
Active calls of the source: *; ? = inconclusive; . = no result shown; [ ] = remark or other dose. Unless noted, on the % scale 0 is the no-effect control and ±100 the full control effect.

SMILES	Lamin A splicing	PNC assembly inh	IMPase cell inh
c1ccc(-c2ccccc2OCCCCN2CCCCC2)cc1	1.9%	2.2	-5.0
Cc1nc2ccccc2c(=O)n1CCCO	-1.4%	35.6	0.8
COc1ccc(NC(=O)CN2CCN(CC(=O)Nc3ccccc3Cl)CC2)cc1	-0.9%	50.8	-8.4
N#CCSc1nnc(COc2cccc3ccccc23)n1-c1cccc(Cl)c1	?	-80.1*	7.2
c1coc(CN(Cc2cccs2)Cc2nnnn2C2CCCCC2)c1	2.3%	-100.0*	5.9
Cc1ccccc1Cn1ccn(-c2ccc(F)c(F)c2)c(=O)c1=O	13.6%[46 µM]	.	.
O=C(CCCc1nc(-c2ccco2)no1)Nc1ccccc1[N+](=O)[O-]	15.5%[46 µM]	.	.
COc1ccc(-c2nc(C(N)=O)c3c(n2)n(-c2ccccc2OC)c(=O)n3C)c(OC)c1	17.1%[46 µM]	.	.
COc1cccc(CNC(=O)CN2C(=O)N(c3ccc(C)cc3C)S(=O)(=O)c3ccccc32)c1OC	-2.1%[46 µM]	.	.
CCC(=O)NC(=S)N1CCN(c2ccc([N+](=O)[O-])cc2Cl)CC1	-6.5%	-3.0	0.1
CC(C)CN(CCCNC(=O)CC1Oc2ccccc2NC1=O)CC(C)C (stereo not given)	-6.0%	42.6	11.0[1.84 µM]
O=C(NCc1ccco1)Nc1ccccc1Cl	8.0%	17.1	-4.4
O=C(NCC(=O)N(c1cccnc1)C(C(=O)NC1CCCC1)c1cccs1)c1cccs1 (stereo not given)	15.6%[46 µM]	.	.
CC1(C)c2ssc(=S)c2-c2ccccc2N1C(=O)c1ccco1	?	16.6	14.8
CCOC(=O)C(CCc1ccccc1)NC(C)C(=O)N1Cc2ccccc2CC1C(=O)O (stereo not given)	6.8%	.	.
COc1ccc(CNC(=O)c2cccs2)cc1	0.8%	-100.0*	0.5
CCN(CC)c1nn2c(=O)c(C(=O)NCc3cccc(C)c3)cnc2s1	-14.6%[46 µM]	.	.
CCC1CN(C(=O)Nc2cc(Cl)ccc2C(=O)OC)c2ccccc2S1 (stereo not given)	-14.9%[46 µM]	.	.
N#CCSc1nnc(COc2cccc3ccccc23)n1-c1ccccc1	?	-24.3	-2.7
COc1ccc(/C=N/NC(=O)Cn2cnc3ccccc3c2=O)cc1	-3.7%	-25.1	.
Cc1cccc(C)c1NC(=O)CSc1nnc(-c2ccncc2)n1Cc1ccco1	-1.0%	1.8	5.9
COc1cccc(C2=CC(c3cccc(OC)c3OC)n3nnnc3N2)c1 (stereo not given)	-11.5%	-86.6*	1.3
N#C/C(=C(/O)COC(=O)CSc1ccc2ccccc2c1)c1nc2ccccc2[nH]1	-8.1%	-80.4*	-5.7
CCc1nc(SCc2cc(=O)c3cc(F)ccc3[nH]2)n[nH]1	1.7%[46 µM]	.	.
N#Cc1c(-c2ccc(F)cc2)cc(-c2cccnc2)nc1N	3.9%	-88.9*	.
SMILES	Lamin A splicing	PNC assembly inh	IMPase cell inh
COc1cc(OC)c(-c2nn3c(-c4ccncc4)nnc3s2)cc1OC	?	-135.5*	2.3
COc1ccc(-c2nnn(CC(=O)NCc3ccccc3)n2)cc1OC	?	-118.9*	3.8
CNc1nnc(-c2ccc(N(C)C)cc2)s1	-13.6%	-95.2*	.
CCC(c1nnc(SCC(=O)Nc2cc(Cl)ccc2C#N)n1C1CCCCC1)N(C)C (stereo not given)	-19.9%	-107.2*	.
COc1ccc(N2CC(NC(=O)COc3ccc4ccccc4c3)CC2=O)cc1OC (stereo not given)	16.1%[46 µM]	.	.
Cc1ccc2c(c1)N(C(=O)N1CCC(C(=O)NCc3ccco3)CC1)CC(C)O2 (stereo not given)	28.0%[46 µM]	.	.
C/[N+]([O-])=C\C1C(=O)CCCC1=O	25.3%[46 µM]	.	.
CCCCOc1cccc(C(=O)N(Cc2ccc(C)o2)c2ccccn2)c1	3.3%[46 µM]	.	.
COc1ccccc1CN1CC(C(=O)N2CCN(c3ccc(F)cc3)CC2)CC1=O (stereo not given)	-2.7%	-98.5*	1.0
COc1ccc(CNC(=O)CSCc2cnn(-c3ccccc3)c2-n2cccc2)cc1	-1.3%	15.7	7.6
C=CCNC(=S)N1CCN(c2cccc(C(F)(F)F)c2)CC1	?	-113.4*	.
O=C(CSc1nc2c(sc3ccccc32)c(=O)n1Cc1ccccc1)NCC1CCCO1 (stereo not given)	1.0%	28.4	-14.2
Cc1nn(C)c(C)c1CCNC(=O)Nc1ccccc1C(F)(F)F	15.2%[46 µM]	.	.
CCOc1ccccc1NC(=O)CSc1c(C)cnc2c1c(=O)n(C)c(=O)n2C	-25.1%[46 µM]	.	.
COc1ccc(-c2nc3c4ccccc4n(CC(=O)N4CCN(c5ccccc5F)CC4)c(=O)n3n2)cc1	7.0%[46 µM]	.	.
CC(=O)Nc1ccc(NC(=O)CNS(=O)(=O)c2ccc(C)cc2)cc1	-10.8%	30.1	-0.2
O=C(COc1ccc(F)cc1)Nc1ccc2nc(SCC(=O)N3CCc4ccccc43)sc2c1	13.9%[46 µM]	.	.
Cc1cc(/C=C2\SC(=Nc3ccc(F)cc3)NC2=O)c(C)n1-c1ccc(S(N)(=O)=O)cc1	?	-99.1*	0.2
CN(C)c1ccc(C(=O)NCc2ccc3c(c2)CCN3C(=O)c2ccccc2)cc1	-8.8%[46 µM]	.	.
NCCc1nnc(SCc2c(F)cccc2Cl)o1	-2.9%	-103.2*	7.7
CCNC(=S)N/N=C(\C)c1ccc(N2CCOCC2)cc1	-2.1%	-18.9	.
O=C(NCc1ccccc1)c1ccccc1OCC(=O)N1CCCCC1	-7.3%	13.4	3.7
O=C(NNc1cccc(Cl)n1)c1ccccc1CC[N+](=O)[O-]	4.8%[9.22 µM]	.	.
Cc1cc(N2C(=O)C(O)=C(C(=O)c3ccc(C)o3)C2c2cccs2)no1 (stereo not given)	1.8%	17.3	?
CC1CCC(C(C)C)C(OCC(O)CN2CCN(Cc3ccccc3)CC2)C1 (stereo not given)	-4.5%	-2.4	9.8
SMILES	Lamin A splicing	PNC assembly inh	IMPase cell inh
Cc1cnc(CNc2cc(-c3ccc(C(=O)N(C)C)cc3)ncn2)cn1	-6.9%	.	.
CC(=O)Nc1ccc(NC(=O)CSc2nccn2Cc2ccc3c(c2)OCO3)cc1	-20.1%[46 µM]	.	.
CCOc1ccc(OCCN2CCCCC2)cc1	10.6%	-87.6*	.
COc1cc(OC)c(N2CC34C=CC(O3)C(C(=O)O)C4C2=O)cc1Cl (stereo not given)	-2.3%	-91.7*	-1.7
COCCn1c(SCC(=O)Nc2nnc(C)s2)nnc1-c1c[nH]c2ccccc12	-16.1%	16.5	-5.4
c1ccc(-n2ncc3c(NCc4ccco4)ncnc32)cc1	-23.4%	30.8	2.9
O=C(Nc1ccc(/C=C/c2nc3ccccc3o2)cc1)c1ccc(F)cc1	13.7%	-16.8	9.6
O=C(N/N=C\C=C\c1ccc2c(c1)OCO2)C1COc2ccccc2O1 (stereo not given)	8.5%	?	.
COc1ccc(S(=O)(=O)N2CCN(Cc3nc4ccc(C)cc4o3)CC2)cc1OC	8.4%[46 µM]	.	.
COc1cc(CCC(=O)OCC(=O)Nc2ccccc2C(C)C)cc(OC)c1OC	-7.3%	-110.8*	-2.8
COc1ccc(-n2nc3cc(C)c(NC(=O)c4ccc(-c5ccc(Br)cc5)o4)cc3n2)cc1	.	.	-4.4
Cc1ccc(SC(=O)COc2ccccc2C)cc1	33.3%	-112.1*	2.4
COc1ccc(CC(NC(C)=O)C(=O)NC2CCN(c3nnnn3-c3ccccc3)CC2)cc1OC (stereo not given)	9.6%[46 µM]	.	.
CC(C)OC(=O)Cn1nnc(-c2ccccc2)n1	3.0%	-9.0	-7.9
Cc1cc2nc(N)sc2cc1C	6.5%	-90.9*	-3.2
Cc1ccc(N2C(=O)C3C4C=CC(CNC(=S)Nc5cccc(Cl)c5)(O4)C3C2=O)cc1 (stereo not given)	?	-11.7	.
Cc1nn(-c2ccccc2Cl)c(Cl)c1/C=N/Nc1nc2ccccc2s1	?	-82.6*	.
Cc1nnc(SC(C)C(=O)Nc2ncc(Cl)cc2Cl)n1Cc1ccccc1 (stereo not given)	9.2%	-3.8	-3.1

Screens from PubChem.
